# Results reported in ChEMBL document CHEMBL4513216, “Probing the Open Global Health Chemical Diversity Library for Multistage-Active Starting Points for Next-Generation Antimalarials” (ACS Infect Dis, 2020).
# About 8,600 (12%) of roughly 69,000 compounds showed an effect of 50% or more. This excerpt belongs to a sample that is enriched for strong results.
# Tested on: Plasmodium berghei
# Assay: Screen against P. berghei liver stage (PbLuc), transformed with Luciferase, at 10uM
# Format: functional, HepG2
# Details: tested at 10 uM
row,Structure (SMILES),INHIBITION
1,CN(C)c1ccc2c(c1)CN(C(=O)c1ccco1)C2c1cnco1 (configuration not stated),-0.554%
2,Cc1nonc1CN1CC[C@@](O)(C2CCOCC2)[C@H](C)C1,47.7%
3,CNCc1cnc(Nc2ccccc2)nc1,39.9%
4,CC1c2ncc(Cn3cccn3)n2CCN1Cc1ccccn1 (configuration not stated),58.4%
5,CCS(=O)(=O)N1CCC2(CC1)CN(Cc1ccccn1)C(=O)CO2,35.8%
6,c1cnc(N2CCCC(Cc3nccs3)C2)nc1 (configuration not stated),11.685%
7,CNc1cccc(C2CCCN(C(=O)c3cccnc3)C2)n1 (configuration not stated),35.2%
8,COCC1CCN(c2cc(C3CN(C)CCO3)nc(C)n2)CC1 (configuration not stated),23.9%
9,O=C(c1ccncc1)N1CCN2C[C@H](Oc3cccc(F)c3)C[C@H]2C1,15.3%
10,COc1ccc(C(=O)N2C[C@@H](O)[C@H](NCc3cnc(C)cn3)C2)cc1,35.15%
11,CCOc1ccccc1NC(=O)CN(C)Cc1ccccc1Cl,32%
12,COc1cccc(CN2CCCCCC2c2sccc2C)c1O (configuration not stated),23.5%
13,O=C(Nc1ccccc1)c1nn(C2CCS(=O)(=O)C2)c2c1CCCC2 (configuration not stated),66.3%
14,COc1c(CNCc2ccc(C(=O)N3CCCC3)cc2)c(C)nn1C,64.9%
15,Cn1cc(CN2CCn3cc(Cn4cccn4)nc3C2)cn1,-6.23%
16,COC(=O)c1cccc(CNC(=O)CCC(F)(F)F)c1,4.68%
17,Cc1cc(C)n2nc(C(=O)N3CCCC4(CNC(=O)O4)C3)cc2n1 (configuration not stated),27.4%
18,Cc1nc(CC(=O)N2CCCN(c3ccc(C#N)cc3)CC2)cs1,-11.8%
19,Cc1nn(C)c2c(=O)n(C)c(NCC3CCCO3)nc12 (configuration not stated),49.1%

row,Structure (SMILES),INHIBITION
1,COc1ncc(CN2CCC3(CCCN(CC4CCC4)C3)C2)cn1 (configuration not stated),17.8%
2,CCc1nc(CN2CCOC(CN(C)c3cccnn3)C2)cs1 (configuration not stated),-4.16%
3,c1ccc2sc(N3CCCN(c4ncnc5c4CCNC5)CC3)nc2c1,74.5%
4,Cc1cc(CN2CCC3(CC2)COC(COc2ccccn2)C3)no1 (configuration not stated),-19.8%
5,O=c1c2ccc(C(F)(F)F)cc2ncn1CCCN1CCCCC1CO (configuration not stated),56.6%
6,O=c1c2cccc(F)c2ncn1CCN1CCNCC1,-74%
7,Cc1nn(C)c(N(C)C)c1CNCc1cccc(Br)c1,-22.1%
8,CS(=O)(=O)N[C@@H]1CN(C(=O)c2cc3ccccc3s2)C[C@H]1O,-19.7%
9,Cn1ccnc1CN1CCN2C[C@H](Oc3cccc(F)c3)C[C@H]2C1,38.5%
10,CC(=O)c1cc(C(=O)N2CCN(C)Cc3ccccc32)n(C)c1,-94.3%
11,c1ccc(C2CCN(c3ncnc4c3CCNC4)CC2)cc1,83%
12,c1nc2c(c(N3CCOCC3)n1)CCNCC2,27.5%
13,CCCn1ccnc1-c1cccc(NC(=O)[C@H]2CCC(=O)N2)c1,24.3%
14,O=C1Nc2ccccc2NC12CCN(c1cccc(C(F)(F)F)n1)CC2,76%
15,CC(c1ccco1)n1cc(-c2cc(CN3CCCC3)cs2)nn1 (configuration not stated),5.23%
16,Cn1cc(N2C[C@@H]3CN(Cc4ccccn4)C[C@@H]3C2=O)cn1,34.9%
17,O=C(Nc1cnc2n1CCCC2)C1CCCN1C1CCNCC1 (configuration not stated),15.7%
18,CN(C)c1cc2c(nn1)CCN(C(=O)C1Cc3ccccc3O1)C2 (configuration not stated),56.4%
19,CCC(C)(C)c1cc(-c2c(C)nn(CCO)c2C)c(C#N)c(N)n1,-24.6%

row,Structure (SMILES),INHIBITION
1,Cc1cc2c(c(-c3c[nH]c(C)n3)c1)OC(CN)C2 (configuration not stated),11.6%
2,Cc1nc(C(C)C)sc1C(C)N(C)C(=O)c1ccc(=O)n(C)n1 (configuration not stated),-19.7%
3,O=C(c1cccnc1Oc1ccc(Cl)cc1)N1CC[C@@H](O)C1,11.5%
4,CCc1noc(CS(=O)(=O)CC(=O)N2c3ccccc3CC2C)n1 (configuration not stated),-21%
5,Cc1nc2c(c(=O)[nH]1)CCN(Cc1ccc3c(c1)CCCN3C)C2,31.6%
6,Cn1cc(I)c(C(=O)NCCCn2cc(Br)cn2)n1,26.8%
7,c1cn2c(n1)CN(C1CCOCC1)CC(CN1CCCC1)C2 (configuration not stated),29%
8,CCOC(=O)CNC(=O)N1CCC(OC)c2ccccc2N(C)C(=O)C1 (configuration not stated),29.8%
9,Cc1cnc(N2CCC[C@@H]3CN(S(C)(=O)=O)C[C@@H]32)nc1,29.8%
10,O=C(c1cn(-c2ccc(C(F)(F)F)cn2)nn1)N1CCCCCC1,46.1%
11,CCCN(CCc1ccccn1)C(=O)Cn1cc(C)cn1,78.8%
12,CCc1nnc(CN(C)C(=O)C(CC)n2c(CC)nc3ccccc32)o1 (configuration not stated),52.7%
13,Cc1cnn(C2CCCN(C(=O)Cc3c(C)nn(C)c3C)C2)c1 (configuration not stated),53.9%
14,CCOC(=O)C1(O)CCN(C(=O)Nc2ccc(CC)cc2)CC1,-62.8%
15,OCC1(CNC2CCc3cc4c(cc32)OCCO4)CC1 (configuration not stated),-122%
16,O=C(c1c[nH]cn1)N1CCC(F)(F)C2(CCN(c3ccccn3)C2)C1 (configuration not stated),34.6%
17,O=S(=O)(N1CCOCC1)N1CCOC(CCc2ccccc2)C1 (configuration not stated),-23.4%
18,CSc1ccc(NC(=O)Nc2ccc3c(c2)N(S(C)(=O)=O)CC3)cc1,49%
19,Cc1ccc2oc(SCC(N)=O)nc2n1,18.4%
